Assay in all cases: DAPPL (digital affinity profiling via proximity ligation, sequencing); 10 mM Tris-HCl pH 7.5, 50 mM NaCl, 1 mM DTT, 4% glycerol, room temperature, 30 min; GST-TFs on glutathione beads, 16-mer random dsDNA library, 0.1% formaldehyde crosslink after washing; high values mean tight binding
In assay [1] the target is T1, FLI1 (Homo sapiens, UniProt Q01543 1-452).
T1 sequence: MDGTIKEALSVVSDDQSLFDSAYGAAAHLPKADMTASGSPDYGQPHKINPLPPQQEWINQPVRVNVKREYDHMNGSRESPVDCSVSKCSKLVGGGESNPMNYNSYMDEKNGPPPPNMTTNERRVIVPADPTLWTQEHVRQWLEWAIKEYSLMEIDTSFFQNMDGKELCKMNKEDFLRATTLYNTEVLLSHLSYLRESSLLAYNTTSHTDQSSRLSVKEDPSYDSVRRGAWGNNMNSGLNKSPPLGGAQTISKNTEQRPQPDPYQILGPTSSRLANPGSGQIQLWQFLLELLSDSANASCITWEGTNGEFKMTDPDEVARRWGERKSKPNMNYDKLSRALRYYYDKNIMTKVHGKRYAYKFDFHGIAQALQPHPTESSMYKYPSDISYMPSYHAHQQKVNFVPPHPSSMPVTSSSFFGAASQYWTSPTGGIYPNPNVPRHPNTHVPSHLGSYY
The settings on record: protein: recombinant; tags: N-terminal GST; dsDNA, one strand shown. In a few lines:
(§1)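 Pools were built from human transcription factors expressed in yeast as GST fusions, captured on glutathione beads and DNA-barcoded, along with a tag-only sample. Incubation with 200 nmole of a 16-mer random double-stranded DNA library lasted 30 min at room temperature in Tris/NaCl/DTT/glycerol buffer, and was followed by washing, 0.1% formaldehyde crosslinking, proximity ligation, PCR amplification and Illumina NextSeq500 sequencing. Binding signal is the quotient of each hexamer's read frequency for a factor and its frequency for the tag-only sample.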

Assay [2] addresses T2, ELK1 (Homo sapiens, UniProt P19419 1-428).
T2 sequence: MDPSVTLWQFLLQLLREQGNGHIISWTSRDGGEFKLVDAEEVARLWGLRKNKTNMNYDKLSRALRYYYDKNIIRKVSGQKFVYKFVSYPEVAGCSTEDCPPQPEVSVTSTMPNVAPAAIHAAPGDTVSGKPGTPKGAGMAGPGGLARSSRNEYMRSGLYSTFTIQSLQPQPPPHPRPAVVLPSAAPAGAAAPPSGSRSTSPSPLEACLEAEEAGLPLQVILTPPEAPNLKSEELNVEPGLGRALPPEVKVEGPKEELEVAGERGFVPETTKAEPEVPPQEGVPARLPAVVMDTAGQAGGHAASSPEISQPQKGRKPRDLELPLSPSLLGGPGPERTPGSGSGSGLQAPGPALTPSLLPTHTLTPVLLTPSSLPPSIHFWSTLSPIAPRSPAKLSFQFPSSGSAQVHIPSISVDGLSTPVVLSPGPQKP
As to conditions: protein: recombinant; tags: N-terminal GST; dsDNA, one strand shown. In a few lines: as §1

Assay [3] has as its target T3, GABPA (Homo sapiens, UniProt Q06546 1-454).
T3 sequence: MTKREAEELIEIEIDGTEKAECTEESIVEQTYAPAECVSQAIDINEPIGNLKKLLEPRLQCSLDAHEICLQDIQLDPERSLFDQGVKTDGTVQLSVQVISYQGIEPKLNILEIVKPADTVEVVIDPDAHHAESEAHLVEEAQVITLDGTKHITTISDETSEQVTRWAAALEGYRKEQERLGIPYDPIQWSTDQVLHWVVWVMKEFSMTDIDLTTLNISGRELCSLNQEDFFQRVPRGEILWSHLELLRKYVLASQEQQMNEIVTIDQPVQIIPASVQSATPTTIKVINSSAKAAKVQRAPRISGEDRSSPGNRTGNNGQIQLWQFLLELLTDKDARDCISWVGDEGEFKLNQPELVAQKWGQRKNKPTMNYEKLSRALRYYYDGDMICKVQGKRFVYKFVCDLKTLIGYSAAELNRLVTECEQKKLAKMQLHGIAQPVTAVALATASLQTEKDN
The settings on record: protein: recombinant; tags: N-terminal GST; dsDNA, one strand shown. The gist of the method: as §1

The target of assay [4] is T4, ERG (Homo sapiens, UniProt P11308 1-479).
T4 sequence: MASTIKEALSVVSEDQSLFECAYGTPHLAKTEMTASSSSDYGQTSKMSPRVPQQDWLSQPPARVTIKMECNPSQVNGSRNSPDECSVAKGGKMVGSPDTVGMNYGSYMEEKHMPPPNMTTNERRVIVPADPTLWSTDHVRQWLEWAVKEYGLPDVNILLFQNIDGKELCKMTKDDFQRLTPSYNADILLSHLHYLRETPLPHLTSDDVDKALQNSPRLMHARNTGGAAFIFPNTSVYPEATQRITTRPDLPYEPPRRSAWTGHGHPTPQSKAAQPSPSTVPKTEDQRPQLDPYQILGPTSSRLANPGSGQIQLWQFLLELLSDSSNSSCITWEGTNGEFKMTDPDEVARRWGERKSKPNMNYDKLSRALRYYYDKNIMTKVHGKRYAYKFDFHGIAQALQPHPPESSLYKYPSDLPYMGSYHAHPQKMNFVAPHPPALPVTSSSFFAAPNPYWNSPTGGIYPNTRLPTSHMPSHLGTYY
As to conditions: protein: recombinant; tags: N-terminal GST; dsDNA, one strand shown. The gist of the method:
as §1

For assay [5], the target named is ELF1 (Homo sapiens, UniProt P32519 1-619). The settings on record: protein: recombinant; tags: N-terminal GST; dsDNA, one strand shown. In a few lines: as §1
Sequence of ELF1 (P32519 whole entry): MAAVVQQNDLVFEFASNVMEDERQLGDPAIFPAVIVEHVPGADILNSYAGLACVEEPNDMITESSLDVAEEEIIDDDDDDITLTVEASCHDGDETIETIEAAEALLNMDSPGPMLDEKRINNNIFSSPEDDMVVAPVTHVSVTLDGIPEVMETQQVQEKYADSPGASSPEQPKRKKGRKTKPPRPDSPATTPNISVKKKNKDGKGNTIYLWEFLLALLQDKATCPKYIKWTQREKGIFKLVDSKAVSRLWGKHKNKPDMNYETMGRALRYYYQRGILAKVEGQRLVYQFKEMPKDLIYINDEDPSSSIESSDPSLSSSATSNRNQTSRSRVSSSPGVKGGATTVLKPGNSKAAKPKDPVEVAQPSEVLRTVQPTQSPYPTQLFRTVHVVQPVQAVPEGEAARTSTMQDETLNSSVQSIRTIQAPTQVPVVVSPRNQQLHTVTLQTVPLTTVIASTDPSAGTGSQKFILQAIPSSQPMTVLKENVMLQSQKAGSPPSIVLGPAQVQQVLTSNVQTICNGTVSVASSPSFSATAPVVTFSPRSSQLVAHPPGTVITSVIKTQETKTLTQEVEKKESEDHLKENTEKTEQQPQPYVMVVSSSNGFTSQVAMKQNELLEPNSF
The target of assay [6] is T5, EHF (Homo sapiens, UniProt Q9NZC4 1-300).
T5 sequence: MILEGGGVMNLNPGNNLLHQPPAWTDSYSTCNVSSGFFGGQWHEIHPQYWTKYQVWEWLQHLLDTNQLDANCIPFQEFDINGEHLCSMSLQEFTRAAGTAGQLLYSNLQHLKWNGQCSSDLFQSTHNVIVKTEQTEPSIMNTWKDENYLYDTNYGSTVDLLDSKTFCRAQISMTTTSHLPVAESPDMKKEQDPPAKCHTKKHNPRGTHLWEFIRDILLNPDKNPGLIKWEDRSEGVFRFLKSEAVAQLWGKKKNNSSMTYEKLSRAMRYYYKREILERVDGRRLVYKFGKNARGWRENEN
As to conditions: protein: recombinant; tags: N-terminal GST; dsDNA, one strand shown. In a few lines: as §1

For assay [7], the target named is SPI1 (Homo sapiens, UniProt P17947 1-270). The settings on record: protein: recombinant; tags: N-terminal GST; dsDNA, one strand shown. In a few lines: as §1
Assay [8] has as its target SPIB (Homo sapiens, UniProt Q01892 1-262). As to conditions: protein: recombinant; tags: N-terminal GST; dsDNA, one strand shown. In a few lines: as §1
The target in assay [9] is T6, ELK3 (Homo sapiens, UniProt P41970 1-407).
T6 sequence: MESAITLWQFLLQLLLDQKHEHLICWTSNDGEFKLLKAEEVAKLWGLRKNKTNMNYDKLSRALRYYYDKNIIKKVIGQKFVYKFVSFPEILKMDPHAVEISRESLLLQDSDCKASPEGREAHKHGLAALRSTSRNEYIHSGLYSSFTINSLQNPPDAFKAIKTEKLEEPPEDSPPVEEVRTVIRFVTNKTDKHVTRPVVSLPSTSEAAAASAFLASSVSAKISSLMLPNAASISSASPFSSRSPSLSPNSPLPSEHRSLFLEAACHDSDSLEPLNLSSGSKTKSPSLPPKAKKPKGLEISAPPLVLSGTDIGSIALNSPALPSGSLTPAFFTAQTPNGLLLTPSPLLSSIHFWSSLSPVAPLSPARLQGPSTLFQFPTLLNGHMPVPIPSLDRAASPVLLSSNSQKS
The settings on record: protein: recombinant; tags: N-terminal GST; dsDNA, one strand shown. The gist of the method: as §1

Assay [10] has as its target T7, FEV (Homo sapiens, UniProt Q99581 1-238).
T7 sequence: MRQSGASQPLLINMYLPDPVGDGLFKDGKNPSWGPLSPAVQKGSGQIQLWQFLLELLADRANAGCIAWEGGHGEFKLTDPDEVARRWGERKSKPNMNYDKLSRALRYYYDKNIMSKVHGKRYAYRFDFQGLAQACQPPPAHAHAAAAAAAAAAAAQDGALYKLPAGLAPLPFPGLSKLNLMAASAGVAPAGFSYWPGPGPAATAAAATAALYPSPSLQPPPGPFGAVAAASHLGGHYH
The settings on record: protein: recombinant; tags: N-terminal GST; dsDNA, one strand shown. In a few lines:
as §1

For assay [11], the target named is ETV5 (Homo sapiens, UniProt P41161 1-510). The settings on record: protein: recombinant; tags: N-terminal GST; dsDNA, one strand shown. In a few lines:
as §1

Assay [12] deals with HSF1 (Homo sapiens, UniProt Q00613 1-529). The settings on record: protein: recombinant; tags: N-terminal GST; chain copies: 3; dsDNA, one strand shown. The gist of the method: as §1
Sequence of HSF1 (Q00613 whole entry): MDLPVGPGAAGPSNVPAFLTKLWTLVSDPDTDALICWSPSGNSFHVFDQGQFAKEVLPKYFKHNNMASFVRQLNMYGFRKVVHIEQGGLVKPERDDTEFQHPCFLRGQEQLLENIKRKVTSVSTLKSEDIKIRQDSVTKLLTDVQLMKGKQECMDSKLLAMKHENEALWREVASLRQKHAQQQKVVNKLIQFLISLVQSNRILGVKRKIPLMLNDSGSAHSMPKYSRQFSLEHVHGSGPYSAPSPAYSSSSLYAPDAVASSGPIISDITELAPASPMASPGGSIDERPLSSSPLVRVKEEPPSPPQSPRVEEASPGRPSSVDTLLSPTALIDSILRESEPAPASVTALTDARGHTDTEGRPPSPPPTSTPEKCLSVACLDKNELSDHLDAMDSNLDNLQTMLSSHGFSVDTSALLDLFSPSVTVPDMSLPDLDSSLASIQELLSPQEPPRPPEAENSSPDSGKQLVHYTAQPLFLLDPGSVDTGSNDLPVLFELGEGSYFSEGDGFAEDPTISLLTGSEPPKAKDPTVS
Assay [13] addresses T8, SPIC (Homo sapiens, UniProt Q8N5J4 1-248).
T8 sequence: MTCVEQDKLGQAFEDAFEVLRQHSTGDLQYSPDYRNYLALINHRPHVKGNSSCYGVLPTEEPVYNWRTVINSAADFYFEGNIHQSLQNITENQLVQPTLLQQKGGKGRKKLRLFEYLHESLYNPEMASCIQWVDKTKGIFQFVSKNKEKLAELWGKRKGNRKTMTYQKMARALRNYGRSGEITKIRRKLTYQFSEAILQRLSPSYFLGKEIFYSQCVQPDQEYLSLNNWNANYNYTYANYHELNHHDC
The settings on record: protein: recombinant; tags: N-terminal GST; dsDNA, one strand shown. In a few lines:
as §1

For assay [14], the target named is ELF4 (Homo sapiens, UniProt Q99607 1-663). As to conditions: protein: recombinant; tags: N-terminal GST; dsDNA, one strand shown. The gist of the method:
as §1

Assay [15] concerns the target T9, ELK4 (Homo sapiens, UniProt P28324-2 1-405).
T9 sequence: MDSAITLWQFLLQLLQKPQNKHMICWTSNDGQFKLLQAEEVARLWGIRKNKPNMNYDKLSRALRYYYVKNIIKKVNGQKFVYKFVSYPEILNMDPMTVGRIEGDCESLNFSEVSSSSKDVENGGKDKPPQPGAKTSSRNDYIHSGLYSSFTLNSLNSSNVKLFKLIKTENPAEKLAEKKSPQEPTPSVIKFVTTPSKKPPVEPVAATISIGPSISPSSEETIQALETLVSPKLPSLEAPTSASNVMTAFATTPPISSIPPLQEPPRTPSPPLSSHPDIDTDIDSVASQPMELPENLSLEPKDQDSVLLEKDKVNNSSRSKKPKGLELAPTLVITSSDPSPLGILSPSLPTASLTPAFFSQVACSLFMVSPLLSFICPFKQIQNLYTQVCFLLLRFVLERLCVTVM
The settings on record: protein: recombinant; tags: N-terminal GST; dsDNA, one strand shown. The gist of the method:
as §1

The target in assay [16] is T10, ETV2 (Homo sapiens, UniProt O00321 1-342).
T10 sequence: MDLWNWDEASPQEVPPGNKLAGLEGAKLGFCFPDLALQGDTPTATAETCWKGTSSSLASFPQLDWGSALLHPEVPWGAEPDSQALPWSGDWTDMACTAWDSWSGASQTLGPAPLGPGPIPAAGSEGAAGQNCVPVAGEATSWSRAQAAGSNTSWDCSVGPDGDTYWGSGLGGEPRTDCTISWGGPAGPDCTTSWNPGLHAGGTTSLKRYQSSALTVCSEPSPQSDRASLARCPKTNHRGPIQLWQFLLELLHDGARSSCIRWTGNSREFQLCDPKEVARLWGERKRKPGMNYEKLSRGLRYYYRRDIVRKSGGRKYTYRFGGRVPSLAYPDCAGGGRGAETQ
As to conditions: protein: recombinant; tags: N-terminal GST; dsDNA, one strand shown. In a few lines: as §1

The target in assay [17] is T11, ELF3 (Homo sapiens, UniProt P78545 1-371).
T11 sequence: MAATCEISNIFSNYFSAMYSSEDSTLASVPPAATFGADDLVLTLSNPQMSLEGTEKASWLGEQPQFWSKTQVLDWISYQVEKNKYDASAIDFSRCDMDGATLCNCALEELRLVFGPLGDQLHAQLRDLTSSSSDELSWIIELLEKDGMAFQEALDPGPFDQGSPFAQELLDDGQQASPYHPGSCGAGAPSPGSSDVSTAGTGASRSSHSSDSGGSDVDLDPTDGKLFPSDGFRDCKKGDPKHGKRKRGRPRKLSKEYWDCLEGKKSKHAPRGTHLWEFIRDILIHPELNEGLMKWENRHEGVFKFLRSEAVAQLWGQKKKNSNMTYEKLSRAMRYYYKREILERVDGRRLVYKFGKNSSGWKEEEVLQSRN
The settings on record: protein: recombinant; tags: N-terminal GST; dsDNA, one strand shown. In a few lines:
as §1

The target of assay [18] is CRX (Homo sapiens, UniProt O43186 1-299). The settings on record: protein: recombinant; tags: N-terminal GST; dsDNA, one strand shown. In a few lines:
as §1

The target in assay [19] is ETV1 (Homo sapiens, UniProt P50549 1-477). As to conditions: protein: recombinant; tags: N-terminal GST; dsDNA, one strand shown. The gist of the method:
as §1

Experimental findings from paper PMC7862700, “An all-to-all approach to the identification of sequence-specific readers for epigenetic DNA modifications on cytosine” are described below.

Sequence of SPIB (Q01892 whole entry): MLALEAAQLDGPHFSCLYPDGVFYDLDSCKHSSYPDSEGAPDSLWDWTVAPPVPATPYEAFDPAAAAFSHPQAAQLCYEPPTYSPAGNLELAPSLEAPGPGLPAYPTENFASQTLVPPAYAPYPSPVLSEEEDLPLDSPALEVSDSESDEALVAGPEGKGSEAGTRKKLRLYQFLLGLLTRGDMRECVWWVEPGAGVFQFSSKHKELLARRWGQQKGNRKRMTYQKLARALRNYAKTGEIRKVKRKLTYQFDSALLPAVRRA
Sequence of ETV1 (P50549 whole entry): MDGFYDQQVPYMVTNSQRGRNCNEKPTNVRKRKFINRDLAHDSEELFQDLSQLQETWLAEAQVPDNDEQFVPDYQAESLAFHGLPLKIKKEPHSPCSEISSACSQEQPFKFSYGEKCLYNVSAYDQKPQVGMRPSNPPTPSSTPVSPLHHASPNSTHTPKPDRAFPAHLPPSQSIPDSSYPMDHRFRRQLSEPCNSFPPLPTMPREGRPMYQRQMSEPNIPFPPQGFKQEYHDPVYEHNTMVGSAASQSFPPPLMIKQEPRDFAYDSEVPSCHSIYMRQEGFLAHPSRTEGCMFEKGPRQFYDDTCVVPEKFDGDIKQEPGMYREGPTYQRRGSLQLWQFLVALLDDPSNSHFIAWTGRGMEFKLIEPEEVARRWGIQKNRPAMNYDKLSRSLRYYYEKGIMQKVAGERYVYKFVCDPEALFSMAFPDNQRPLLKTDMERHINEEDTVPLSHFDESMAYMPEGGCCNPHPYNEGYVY
Sequence of ELF4 (Q99607 whole entry): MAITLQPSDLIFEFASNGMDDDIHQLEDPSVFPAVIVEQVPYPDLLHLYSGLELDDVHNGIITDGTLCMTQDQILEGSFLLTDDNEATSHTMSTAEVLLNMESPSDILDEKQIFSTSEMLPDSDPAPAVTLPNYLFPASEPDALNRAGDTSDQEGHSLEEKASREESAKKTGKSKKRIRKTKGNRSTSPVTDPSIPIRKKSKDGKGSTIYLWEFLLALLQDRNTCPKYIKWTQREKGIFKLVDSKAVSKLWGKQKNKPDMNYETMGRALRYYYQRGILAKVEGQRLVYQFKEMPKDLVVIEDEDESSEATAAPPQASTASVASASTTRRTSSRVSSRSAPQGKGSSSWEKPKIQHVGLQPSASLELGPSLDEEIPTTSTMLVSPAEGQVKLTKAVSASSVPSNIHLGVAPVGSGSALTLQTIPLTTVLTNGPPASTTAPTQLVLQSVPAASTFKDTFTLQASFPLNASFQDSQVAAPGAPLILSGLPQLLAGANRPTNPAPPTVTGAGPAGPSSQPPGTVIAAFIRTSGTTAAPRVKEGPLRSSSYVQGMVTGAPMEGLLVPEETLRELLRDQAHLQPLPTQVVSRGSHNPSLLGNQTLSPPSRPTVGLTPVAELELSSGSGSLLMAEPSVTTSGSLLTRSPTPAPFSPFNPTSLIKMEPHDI
Sequence of ETV5 (P41161 whole entry): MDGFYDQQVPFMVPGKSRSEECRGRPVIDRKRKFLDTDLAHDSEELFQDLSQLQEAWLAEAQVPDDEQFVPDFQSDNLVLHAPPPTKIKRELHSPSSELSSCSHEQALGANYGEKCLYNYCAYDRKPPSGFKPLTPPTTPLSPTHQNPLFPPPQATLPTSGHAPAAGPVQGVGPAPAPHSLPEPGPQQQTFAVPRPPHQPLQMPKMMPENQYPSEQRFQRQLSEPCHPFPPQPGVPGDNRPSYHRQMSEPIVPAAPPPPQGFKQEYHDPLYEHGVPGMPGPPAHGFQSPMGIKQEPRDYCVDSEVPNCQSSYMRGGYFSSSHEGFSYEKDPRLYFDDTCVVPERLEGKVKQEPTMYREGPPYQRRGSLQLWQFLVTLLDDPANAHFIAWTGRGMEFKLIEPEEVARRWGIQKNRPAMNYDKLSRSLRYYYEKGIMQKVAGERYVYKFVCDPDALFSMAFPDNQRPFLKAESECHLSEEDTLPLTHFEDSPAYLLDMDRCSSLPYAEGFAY
Sequence of CRX (O43186 whole entry): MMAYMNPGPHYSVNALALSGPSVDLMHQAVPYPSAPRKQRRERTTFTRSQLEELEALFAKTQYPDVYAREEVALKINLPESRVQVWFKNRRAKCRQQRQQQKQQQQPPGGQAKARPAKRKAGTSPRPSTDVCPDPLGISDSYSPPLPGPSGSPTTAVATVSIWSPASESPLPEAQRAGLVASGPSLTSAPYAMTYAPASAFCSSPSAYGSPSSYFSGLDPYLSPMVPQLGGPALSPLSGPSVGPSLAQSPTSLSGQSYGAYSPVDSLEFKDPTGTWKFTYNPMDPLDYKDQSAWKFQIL

Consider ATACTT, for which the binding signal is 1.57 fold enrichment (6-mer frequency, TF over GST control) in [1]; 1.6 fold enrichment (6-mer frequency, TF over GST control) in assay [2]; 1.54 fold enrichment (6-mer frequency, TF over GST control) in assay [3]; 1.68 fold enrichment (6-mer frequency, TF over GST control) in assay [4]; 1.61 fold enrichment (6-mer frequency, TF over GST control) in assay [5]; 1.71 fold enrichment (6-mer frequency, TF over GST control) in [6]. Further, the binding signal was 1.67 fold enrichment (6-mer frequency, TF over GST control) in assay [7]; 1.48 fold enrichment (6-mer frequency, TF over GST control) in assay [8]; 1.7 fold enrichment (6-mer frequency, TF over GST control) in assay [9]; 1.6 fold enrichment (6-mer frequency, TF over GST control) in [10]; 1.6 fold enrichment (6-mer frequency, TF over GST control) in [11]; 1.34 fold enrichment (6-mer frequency, TF over GST control) in assay [12]. For the same sequence, the binding signal in assay [13] was 1.58 fold enrichment (6-mer frequency, TF over GST control); in assay [14], 1.55 fold enrichment (6-mer frequency, TF over GST control); in [15], 1.55 fold enrichment (6-mer frequency, TF over GST control); in [16], 1.53 fold enrichment (6-mer frequency, TF over GST control); in assay [17] it was 1.58 fold enrichment (6-mer frequency, TF over GST control); in assay [18], 1.71 fold enrichment (6-mer frequency, TF over GST control). Moreover, in assay [19], the binding signal is 1.72 fold enrichment (6-mer frequency, TF over GST control).
